Bioassay records as filed in PubChem BioAssay.
ABHD5 PLIN5 PPI – inhibitors of human ABHD5-perilipin-5 interaction; Q00G26+Q8WTS1; Split G. princeps luciferase complementation, luminescence, 4 h; inhibition, % at 4 µM; 0.78% of 360,000 active; AID 602281;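 active = inhibition above the mean inhibition across every tested compound plus 3 SD, cut at about 22% in these data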
MBD2 inh – inhibitors of human MBD2 binding to methylated oligonucleotide; Q9UBB5; TR-FRET; inhibition, % at 4.4 µM; 0.31% of 370,000 active; AID 686964; in the data active = inhibition above about 13%
Target sequence (Q9UBB5 whole entry, looked up): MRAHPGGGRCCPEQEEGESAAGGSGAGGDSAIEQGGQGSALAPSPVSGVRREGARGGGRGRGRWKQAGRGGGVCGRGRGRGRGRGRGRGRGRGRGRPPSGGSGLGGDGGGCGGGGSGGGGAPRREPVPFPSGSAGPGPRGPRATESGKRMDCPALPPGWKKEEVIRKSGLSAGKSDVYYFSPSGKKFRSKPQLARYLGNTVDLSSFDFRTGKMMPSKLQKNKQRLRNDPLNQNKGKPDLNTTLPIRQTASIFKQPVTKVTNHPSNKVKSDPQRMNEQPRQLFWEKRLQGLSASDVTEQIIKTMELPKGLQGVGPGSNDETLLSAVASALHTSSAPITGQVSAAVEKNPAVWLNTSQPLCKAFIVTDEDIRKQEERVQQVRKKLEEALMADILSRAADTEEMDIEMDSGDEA
UHRF1 binding – blocks human UHRF1 binding to methylated DNA; inhibition, % at 4.4 µM; AID 687016; 0.75% of 370,000 active; Q96T88; UHRF1 binding to methylated oligo, TR-FRET; in the data active = inhibition above about 21%;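 note: UHRF1 SRA domain binding a hemimethylated CpG hairpin DNA probe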
rCAG binder – r(CAG) repeat RNA binding; TO-PRO-1 dye displacement fluorescence; inhibition, % at 3 µM; 1.3% of 370,000 active;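 active = inhibition above the plate cutoff, the mean of all test compounds on that plate plus 3 SD, cut at about 35% in these data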;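 note: higher means more dye released from RNA so lower well fluorescence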
PRMT1 FP inh – inhibitors of human PRMT1. recombinant PRMT1, activity-based probe fluorescence polarization. inhibition, % at 2.79 µM. 1.3% of 370,000 active;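 active = inhibition above about 21% made by adding two undisclosed values, limit read from the data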
LEDGF integ inh – blocks HIV-1 LEDGF/p75-dependent DNA integration; AID 743269; 0.64% of 370,000 active; inhibition, % at 3.7 µM; TR-FRET IN-LEDGF/p75 DNA integration, Eu/Cy5;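 active = inhibition above the screen-wide mean plus 3 SD, cut at about 13% in these data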;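 note: signal is the Cy5 over europium emission ratio at 671 and 618 nm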
rCAG bind conf – r(CAG) RNA repeat binding, confirmation. shares compounds with rCAG binder. TO-PRO-1 dye displacement fluorescence. inhibition, % at 3 µM. 70% of 4,300 active. AID 652065;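 active = inhibition above a per-plate cutoff, the mean inhibition of sample wells plus 3 SD, cut at about 35% in these data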;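 note: loss of TO-PRO-1 fluorescence as compound displaces dye from 1x1 AA loop RNA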
DNA CAG counter – counter-screen for rCAG RNA binders: DNA CAG dye complex inhibitors. shares compounds with rCAG binder. d(CAG) DNA oligo TO-PRO-1 dye displacement, fluorescence. inhibition, % at 3 µM. 94% of 4,300 active;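 active = inhibition above its plate's cutoff, the mean test-well inhibition plus 3 SD, cut at about 4.8% in these data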;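 note: hits displace the dye from DNA and so lower well fluorescence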
DNA CAG DR – DNA CAG dye complex inhibition, dose response counter-screen. shares compounds with rCAG binder. DNA CAG/GTC duplex TO-PRO-1 dye displacement fluorescence. IC50, µM. 20% of 250 active. AID 686960; in the data active = IC50 below about 10 µM
Numbers stand for hits; 0 = inactive; - = no result shown. Only some compounds are listed: those with a hit (about 4.1% of all), similar ones and a draw of the others.

SMILES	ABHD5 PLIN5 PPI	MBD2 inh	UHRF1 binding	rCAG binder	PRMT1 FP inh	LEDGF integ inh	rCAG bind conf	DNA CAG counter	others
CC(=O)NS(=O)(=O)c1ccc(NC(=O)c2cc(-c3ccc(C)cc3)nc3ccccc23)cc1	0	0	0	53.5	0	0	35.3	9.3
CCc1cc2ccc(C)cc2nc1SCC(=O)Nc1cc(OC)c(OC)cc1C(=O)O	0	0	0	44.9	0	0	75.6	28.3	DNA CAG DR=0
CCN(CC)c1ccc2nc3ccccc3[n+](CC)c2c1	0	-	-	-	-	-	-	-
O=c1nc2ccc(Cl)cn2c2ccc(S(=O)(=O)N3CCCCC3)cc12	0	0	0	40.7	0	0	0	4.4
CCn1c2ccccc2c2cc(C=Nn3c(-c4ccccc4C)n[nH]c3=S)ccc21	-	0	0	49	23	0	56	23
COc1ccccc1OCC(=O)Nc1ccc(S(=O)(=O)Nc2cc(C)on2)cc1	0	0	0	0	0	0	-	-
CC(C)(C)CCN1CCC[C@H](NC(=O)COc2ccc(F)c(Cl)c2)C1	-	0	0	-	0	0	-	-
Clc1ccc(-c2csc(NCC3CCCO3)n2)cc1 (configuration not stated)	-	0	0	0	0	0	-	-
COc1ccc(OC)c(C(=O)CSc2nnc(SCc3cccc4ccccc34)s2)c1	-	0	0	0	0	0	-	-
CCCCCOC(=O)Nc1ccc(S(=O)(=O)Nc2cccc([N+](=O)[O-])c2)cc1	0	0	0	48	0	0	45	10
CC(C)C[C@H]1COc2cccc(F)c2S(=O)(=O)N1	-	0	0	0	0	0	-	-
O=c1c2cc3cccnc3nc2ncn1Cc1cccs1	-	0	0	0	0	0	-	-
COc1cccc(CNC(=O)[C@H]2CCCN2C(=O)[C@H]2CCCN2C(=O)c2ccccc2C(F)(F)F)c1	-	0	0	0	0	0	-	-
COC(=O)[C@@]12C[C@@H](CC(=O)N3CCCCC3)C(=O)N(Cc3cccc4ccccc34)C1=CCC(C)(C)C2	0	0	0	0	0	0	-	-
CC(/C=C1\SC(=S)N(C(C(=O)O)C(C)C)C1=O)=C\c1ccccc1 (configuration not stated)	0	0	0	72	0	0	75	31	DNA CAG DR=0
C/C(=N\NC(=O)c1ccccc1)c1cc2cc([N+](=O)[O-])ccc2oc1=O	0	0	0	49.6	0	0	43.7	15.3
Cc1cc(C)cc(-n2nnc(C(=O)NCc3ccccc3)c2N)c1	0	0	0	0	0	0	-	-
O=[N+]([O-])c1cc(S(=O)(=O)Nc2ccccc2)ccc1Nc1ccccc1	0	0	0	0	0	0	-	-
O=C(O)c1ccc(-c2nc(-c3ccccc3)c(-c3ccccc3)[nH]2)cc1	0	0	0	36	0	0	36	6.0
CCN(CC)C(=O)CC[C@H]1CC[C@]2(CCCN(C(=O)c3ccco3)C2)O1	-	0	0	0	0	0	-	-
COc1ccc(/C=N/NC(=S)Nc2ccccc2[N+](=O)[O-])cc1O	0	0	0	38.5	0	0	0	11.3
COc1ccc(C)cc1NC(=O)NNC(=O)c1cc2ccccc2cc1O	0	0	0	58	0	0	42	15
CC(=O)Nc1ccc(N/C=C/C(=O)c2ccccc2)cc1	0	0	0	0	0	0	-	-
COc1ccc(CN2C(C(=O)NC3CCCC3)CSCCS2(=O)=O)cc1 (configuration not stated)	-	0	0	0	0	0	-	-
CCCCC[C@@H]1C=C(C(=O)O)[C@H](c2ccc(Cl)c(Cl)c2)N1S(=O)(=O)c1ccc(C)cc1	0	0	0	85	0	0	87	53
